ROMK mod = modulators of human ROMK potassium channel; P48048; Tet-inducible ROMK, thallium flux fluorescence; actives lie on both sides; B-score at 10 µM; 2% of 130,000 active;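 active means signal ratio slope over the read window, or its plate-corrected B-score, at least 3 SD from the plate mean, either direction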;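 further: B-score of the F/F0 ratio slope over 7 to 12 s after thallium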
Target sequence (P48048 whole entry, looked up): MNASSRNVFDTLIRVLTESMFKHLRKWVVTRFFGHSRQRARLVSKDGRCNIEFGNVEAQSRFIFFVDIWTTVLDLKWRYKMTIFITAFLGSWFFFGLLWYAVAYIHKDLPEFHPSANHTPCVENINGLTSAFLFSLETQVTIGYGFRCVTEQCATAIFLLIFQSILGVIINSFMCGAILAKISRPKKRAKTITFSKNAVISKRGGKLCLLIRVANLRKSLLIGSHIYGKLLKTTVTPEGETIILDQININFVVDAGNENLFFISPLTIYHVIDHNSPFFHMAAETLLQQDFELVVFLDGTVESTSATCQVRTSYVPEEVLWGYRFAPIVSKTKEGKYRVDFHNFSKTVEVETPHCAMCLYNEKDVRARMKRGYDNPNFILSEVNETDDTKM
RAM inhibit = yeast RAM network inhibition; S. cerevisiae dse1pr::URA3 reporter, 5-FOA growth OD615, 2 d; analog-sensitive cbk1-as2 kinase mutant strain; inhibition, % at 50 µM; 1.8% of 190,000 active; AID 868;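 active means inhibition above a set limit, 3 SD over mean compound inhibition, cut at about 8.4% in these data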;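 further: 0% = DMSO-only wells with no growth and 100% = 10 µM 1-NA-PP1 full growth; inhibition rescues growth on 5-FOA so higher OD means more RAM inhibition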
KCC2 mod = modulators of human KCC2 chloride dependent transport. Q9H2X9. KCC2 cells, thallium flux FluoZin-2 fluorescence. B-score of Tl+ flux slope (higher = more flux/activation; lower = inhibition) at 10 µM. 2.2% of 190,000 active;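 active means thallium flux slope and its plate-corrected score both differing from the plate sample mean at a set confidence after two filtering rounds, in either direction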;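 further: slope of fluorescence scaled to starting intensity during 10 to 20 s after thallium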
S1P4 antagonist = antagonists of human S1P4 receptor; AID 1510; 0.26% of 220,000 active; O95977; inhibition, % at 4.98 µM; S1P4-expressing cells, antagonist mode, reporter read-out; in the data active means inhibition above about 29%;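 further: 0% = wells stimulated with agonist and 100% = vehicle wells without agonist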
S1P3 antagonist = blocks the human S1P3 receptor | inhibition, % at 4.98 µM | Q99500 | AID 485 | CHO S1P3 NFAT-BLA reporter, FRET fluorescence, antagonist mode | 0.27% of 170,000 active;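 active means inhibition above the plate cutoff, the mean inhibition of test wells on that plate plus 3 SD, cut at about 28% in these data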;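 further: cells challenged with S1P at its EC80 of 0.8 µM; blue over green emission ratio from cleaved BLA substrate after 4 h stimulation; 0% = S1P-stimulated wells and 100% = unstimulated DMSO-only wells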
S1P4 ag = activates the human S1P4 receptor. O95977. S1P4-expressing cell line, agonist reporter assay. activation, % at 4.98 µM. 0.35% of 220,000 active. AID 1509; in the data active means activation above about 11%;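 further: 0% = DMSO vehicle and 100% = reference agonist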
S1P4 antag cf = confirmation of human S1P4 receptor antagonists; 71% of 520 active; AID 1524; S1P4-expressing cell line, antagonist mode, reporter read-out; inhibition, % at 4.98 µM; shares compounds with S1P4 antagonist; in the data active means inhibition above about 30%
S1P1 antag = human S1P1 antagonism as S1P4 antagonist counter-screen | cell-based S1P1 antagonist counterscreen, inhibition | inhibition, % at 4.98 µM | AID 1564 | 37% of 520 active | shares compounds with S1P4 antagonist; in the data active means inhibition above about 40%;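 further: receptor stimulated with S1P near its EC80; 0% = agonist stimulated wells and 100% = vehicle only wells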
The depositor's hits bear a star. This is a sample that favours compounds with a hit; in the whole collection about 5.1% have one here.

How did COC(=O)CCCCCN1C(=O)/C(=C\c2ccncc2)SC1=S do in these assays?
S1P4 antagonist: 1; S1P3 antagonist: -10; S1P4 ag: 0

What do the screens show for `CC1(C)C(=O)Nc2ccccc2N1C(=O)Cn1ncc(Cl)c(Cl)c1=O`?
KCC2 mod: -1.3; S1P4 antagonist: 95*; S1P3 antagonist: -3; S1P4 ag: 0; S1P4 antag cf: 87*; S1P1 antag: 33

How did CCN(CC)c1ccc2c(Cl)c(Br)c(=O)oc2c1 do in these assays?
RAM inhibit: 6; KCC2 mod: -1.9; S1P4 antagonist: 53*; S1P3 antagonist: 28; S1P4 ag: 1; S1P4 antag cf: 104*; S1P1 antag: 74*

How did O=C(O)CCn1c(=O)[nH]c2ccccc2c1=O do in these assays?
RAM inhibit: 0; S1P4 antagonist: 36*; S1P3 antagonist: -29; S1P4 ag: -2; S1P4 antag cf: 0; S1P1 antag: -12

How did O=C1N/C(=C/c2cccs2)C(=O)N1Cc1ccc(Br)cc1 do in these assays?
ROMK mod: -0.29; RAM inhibit: 2; KCC2 mod: -0.59; S1P4 antagonist: -7; S1P3 antagonist: -17; S1P4 ag: 0

What do the screens show for `CCCC(=O)N(C1CC(C)C(C#N)(C#N)C1(C#N)C#N)N(C)C` (stereo not given)?
KCC2 mod: -1.9; S1P4 antagonist: 43*; S1P3 antagonist: 22; S1P4 ag: 2; S1P4 antag cf: 107*; S1P1 antag: 36

What do the screens show for `COc1cc(SC)ccc1C(=O)NCC1CCCO1` (stereo not given)?
RAM inhibit: 1; KCC2 mod: 1.8; S1P4 antagonist: 1; S1P3 antagonist: 1; S1P4 ag: -4

What do the screens show for `O=C(Nc1nccs1)Oc1ccccc1`?
ROMK mod: 1.7; RAM inhibit: 0; KCC2 mod: -0.27; S1P4 antagonist: 6; S1P3 antagonist: -11; S1P4 ag: 0

How did CCOC(=O)N1CCN(C(=S)NC(=O)c2cncc(Br)c2)CC1 do in these assays?
ROMK mod: 1.2; RAM inhibit: 2; KCC2 mod: -0.28; S1P4 antagonist: -5; S1P3 antagonist: -1; S1P4 ag: 0

How did CC(=O)n1cc(N(C(=O)CCl)c2ccc(C)cc2)c2ccccc21 do in these assays?
KCC2 mod: -0.87; S1P4 antagonist: 29*; S1P3 antagonist: -13; S1P4 ag: 1; S1P4 antag cf: 106*; S1P1 antag: 45*

Results for COc1ccc(/C=N/NC(=O)c2nonc2C)cc1 ?
RAM inhibit: -1; KCC2 mod: 0.11; S1P4 antagonist: -18; S1P4 ag: 1

What do the screens show for `N#C/C(=C\c1ccc(Cl)s1)C(=O)N1CCN(c2ccccc2)CC1`?
ROMK mod: 1.3; RAM inhibit: 2; KCC2 mod: 1.8; S1P4 antagonist: 9; S1P3 antagonist: 3; S1P4 ag: 1

Results for Cc1cccc(CSc2cccc3cccnc23)c1 ?
RAM inhibit: -1; KCC2 mod: 19*; S1P4 antagonist: 39*; S1P4 ag: -2; S1P4 antag cf: 96*; S1P1 antag: 65*

How did COc1cc(NC(=O)c2cc(-c3cccc(O)c3)on2)cc(OC)c1OC do in these assays?
RAM inhibit: 7; KCC2 mod: -0.11; S1P4 antagonist: -8; S1P3 antagonist: -9; S1P4 ag: 4

Results for CCOC(=O)c1c(-c2ccccc2)csc1NC(=O)COc1ccc2c(C)cc(=O)oc2c1 ?
ROMK mod: 0.013; RAM inhibit: 3; KCC2 mod: 0.89; S1P4 antagonist: -17; S1P3 antagonist: 1; S1P4 ag: 1

Results for Cc1oc2c(c1C(=O)NCc1cccnc1)C(=O)c1ccccc1C2=O ?
RAM inhibit: 0; KCC2 mod: 0.55; S1P4 antagonist: 90*; S1P3 antagonist: -12; S1P4 ag: 0; S1P4 antag cf: 116*; S1P1 antag: 107*

How did Cc1cc(NC2CCCCC2)nc2ccccc12 do in these assays?
ROMK mod: 0.56; RAM inhibit: 0; S1P4 antagonist: 30*; S1P3 antagonist: -10; S1P4 ag: 0; S1P4 antag cf: 18; S1P1 antag: 55*

Results for Nc1ccc(C2CCCc3nonc32)c2nonc12 (stereo not given) ?
ROMK mod: -1.7; RAM inhibit: -1; KCC2 mod: 0.89; S1P4 antagonist: 43*; S1P3 antagonist: 9; S1P4 ag: -1; S1P4 antag cf: 8; S1P1 antag: 28

What do the screens show for `COCCn1c(-c2ccc(OC)cc2)nc2ccccc21`?
ROMK mod: -0.13; RAM inhibit: 0; S1P4 antagonist: 1; S1P4 ag: 1

Results for C=CCOC(=O)C1=C(C)N=C2SCCC(=O)N2C1c1ccc(OC(=O)c2ccco2)cc1 (stereo not given) ?
RAM inhibit: 4; KCC2 mod: 0.087; S1P4 antagonist: 38*; S1P4 ag: 0; S1P4 antag cf: 59*; S1P1 antag: 52*

What do the screens show for `C/C(=N\NC(=S)NC1CCCCC1)c1ccc(OC(F)F)cc1OC(F)F`?
ROMK mod: 0.12; RAM inhibit: 1; KCC2 mod: 0.26; S1P4 antagonist: -2; S1P3 antagonist: 8; S1P4 ag: 1

What do the screens show for `Nc1ncnc2c1ncn2C1OC(CO)C(O)C1O` (stereo not given)?
RAM inhibit: 0; S1P4 antagonist: 39*; S1P3 antagonist: -18; S1P4 ag: -2; S1P4 antag cf: 67*; S1P1 antag: 41*

What do the screens show for `N#Cc1cc(Oc2cccc3cccnc23)c(-n2nnc3ccccc32)cc1C#N`?
ROMK mod: 0.0061; RAM inhibit: 1; KCC2 mod: -0.036; S1P4 antagonist: 34*; S1P4 ag: 7; S1P4 antag cf: 12; S1P1 antag: -20

How did Cc1cccc(N2CCN(C(c3cccs3)c3nnnn3C(C)(C)C)CC2)c1C (stereo not given) do in these assays?
ROMK mod: 0.056; RAM inhibit: 3; S1P4 antagonist: -4; S1P4 ag: 1

What do the screens show for `O=C(N/N=C/c1cccc2cccnc12)c1ccccc1O`?
KCC2 mod: 1.7; S1P4 antagonist: 32*; S1P3 antagonist: -14; S1P4 ag: -2; S1P4 antag cf: 101*; S1P1 antag: 79*

Results for COc1ccc(C[C@H]2CN3C(=NC[C@@H]3C(C)C)N2CCNC(=O)c2ccc(C)c(Br)c2)cc1 ?
RAM inhibit: 1; KCC2 mod: -1.1; S1P4 antagonist: 34*; S1P3 antagonist: 1; S1P4 ag: -1; S1P4 antag cf: 41*; S1P1 antag: 34
